Data on 29 compounds can be found in PubChem BioAssay (EPA / NIEHS).

Broadly, the AC50 is the concentration giving half of the maximal activity seen.

Records with an inconclusive call do not appear. Activity calls are given as the source filed them. How the source made its calls, unless noted: active means hit-call score of the fitted dose curve at least 0.9, where 1 is the maximum; inconclusive means response in the unintended direction; inactive means score below 0.9.

The target of test [1] is Estrogen receptor beta (Homo sapiens) (UniProt Q92731). Kind of test: OT_ER_ERbERb_1440: Odyssey Thera (OT) 24-hour HEK293T Protein-Complementation Assay for Estrogen Receptor-beta/-beta Homodimer (AID 2283380).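 Further: fluorescence gain from ER beta LBD homodimer complementation read by laser scanning cytometry; scored as signal increase over DMSO baseline for both agonists and antagonists.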 In a few lines: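 Fluorescence increase, nuclear for agonists or whole-cell for antagonists, relative to DMSO vehicle, quantified by laser scanning cytometer after fixation and Draq5 staining. Readout from 24 h treatment of HEK293T cells carrying complementation-paired ER beta LBD (aa 310-547).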
Chain of Estrogen receptor beta (Homo sapiens) (Q92731 whole entry, looked up, the tested form may be a part): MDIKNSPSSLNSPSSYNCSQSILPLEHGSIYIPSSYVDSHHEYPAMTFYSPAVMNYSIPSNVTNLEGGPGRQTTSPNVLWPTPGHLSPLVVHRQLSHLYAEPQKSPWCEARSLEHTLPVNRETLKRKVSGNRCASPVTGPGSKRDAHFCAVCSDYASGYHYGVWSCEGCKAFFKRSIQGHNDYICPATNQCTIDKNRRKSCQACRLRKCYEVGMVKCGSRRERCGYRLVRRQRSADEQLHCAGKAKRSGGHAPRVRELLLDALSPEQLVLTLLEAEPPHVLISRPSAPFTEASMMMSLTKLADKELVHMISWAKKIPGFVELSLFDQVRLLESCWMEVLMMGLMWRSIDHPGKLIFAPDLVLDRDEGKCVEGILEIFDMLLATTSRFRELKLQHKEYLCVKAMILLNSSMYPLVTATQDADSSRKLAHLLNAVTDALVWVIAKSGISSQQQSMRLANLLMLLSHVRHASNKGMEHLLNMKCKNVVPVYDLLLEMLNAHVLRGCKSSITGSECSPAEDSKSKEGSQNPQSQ

The target in test [2] is Estrogen receptor (Homo sapiens) (UniProt P03372). Kind of test: OT_ERa_GFPERaERE_0480: Odyssey Thera (OT) 8-hour HeLa Transcription Induction Assay for Estrogen Receptor (AID 2283381; active means hit-call score of the fitted dose curve at least 0.9, where 1 is the maximum; inactive means score below 0.9). In a few lines: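 An 8 h HeLa transcription-induction format with a GFP reporter under ERE control, read by fluorescence microscopy; single endpoint fitted positively with DMSO as baseline.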
Chain of Estrogen receptor (Homo sapiens) (P03372 whole entry, looked up): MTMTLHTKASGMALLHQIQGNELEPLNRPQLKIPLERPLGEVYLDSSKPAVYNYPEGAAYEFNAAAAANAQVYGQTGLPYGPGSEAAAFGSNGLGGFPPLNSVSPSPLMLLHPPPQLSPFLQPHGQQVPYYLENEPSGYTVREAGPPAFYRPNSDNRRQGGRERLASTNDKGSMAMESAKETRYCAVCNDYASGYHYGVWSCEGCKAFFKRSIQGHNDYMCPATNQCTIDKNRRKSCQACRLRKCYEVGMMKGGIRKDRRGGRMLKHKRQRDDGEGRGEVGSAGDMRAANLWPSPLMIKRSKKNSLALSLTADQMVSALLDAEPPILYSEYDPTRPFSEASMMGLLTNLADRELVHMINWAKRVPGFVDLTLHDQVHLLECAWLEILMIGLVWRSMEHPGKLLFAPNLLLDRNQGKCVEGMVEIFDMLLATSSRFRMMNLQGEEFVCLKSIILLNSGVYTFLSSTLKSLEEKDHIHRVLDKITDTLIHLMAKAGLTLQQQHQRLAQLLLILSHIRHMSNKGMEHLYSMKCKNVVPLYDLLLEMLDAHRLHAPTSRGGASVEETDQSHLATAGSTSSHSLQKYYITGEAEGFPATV

For test [3] the target is unchanged. Kind of test: OT_ERa_GFPERaERE_0120: Odyssey Thera (OT) 2-hour HeLa Transcription Induction Assay for Estrogen Receptor (AID 2283382). The method, boiled down:
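Two-hour compound treatment of HeLa cells preceded microscopy imaging of an inducible fluorescent reporter. Image-based quantification gave one endpoint, analysed for signal increase relative to DMSO controls.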

The target in test [4] is Retinoic acid receptor RXR-alpha (Homo sapiens) (UniProt P19793). In words: OT_NURR1_NURR1RXRa_0480: Odyssey Thera (OT) 8-hour HEK293T Protein Complementation Assay for Nurr1/retinoid X receptor (RXR) (AID 2283385). In a few lines: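 Gain in fluorescent complementation signal over DMSO, measured 8 hours after chemical dosing of human kidney HEK293T cells, indicated enhanced Nurr1–RXRα association.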
Chain of Retinoic acid receptor RXR-alpha (Homo sapiens) (P19793 whole entry, looked up, the tested form may be a part): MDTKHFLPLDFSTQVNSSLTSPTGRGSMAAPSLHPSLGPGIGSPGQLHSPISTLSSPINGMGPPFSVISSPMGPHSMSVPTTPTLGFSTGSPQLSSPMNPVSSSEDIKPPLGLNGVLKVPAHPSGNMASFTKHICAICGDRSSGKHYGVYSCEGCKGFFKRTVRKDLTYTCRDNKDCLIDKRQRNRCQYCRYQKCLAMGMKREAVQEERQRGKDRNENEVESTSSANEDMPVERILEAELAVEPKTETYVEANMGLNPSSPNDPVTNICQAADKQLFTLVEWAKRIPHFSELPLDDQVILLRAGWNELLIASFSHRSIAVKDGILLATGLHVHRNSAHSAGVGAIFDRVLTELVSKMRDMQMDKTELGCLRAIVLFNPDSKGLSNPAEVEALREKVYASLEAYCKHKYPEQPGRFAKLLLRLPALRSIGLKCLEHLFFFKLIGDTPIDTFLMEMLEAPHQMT

The target of test [5] is Peroxisome proliferator-activated receptor gamma (Homo sapiens) (UniProt P37231). Kind of test: OT_PPARg_PPARgSRC1_0480: Odyssey Thera (OT) 8-hour Protein-Complementation Assay for Peroxisome Proliferator-activated Receptor Gamma / SRC-1 Co-activator (AID 2283387). In a few lines:
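Split-YFP (IFP1/IFP2) PPARg/SRC-1 reporter, HEK293T, 37 °C, 5% CO2; 8 h compound; formaldehyde fix + Draq5; high-content imaging, N/C ratio, ≥350 cells/image, positive direction vs DMSO.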

The target is the same in test [6]. Kind of test: OT_PPARg_PPARgSRC1_1440: Odyssey Thera (OT) 24-hour Protein-Complementation Assay for Peroxisome Proliferator-activated Receptor Gamma/ SRC-1 Co-activator (AID 2283388). The method, boiled down: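 HEK293T cells transiently transfected with PPARg and SRC-1 fused via (Gly4Ser)2 linker to split Venus YFP fragments (IFP1/IFP2) were dosed 24 h; fixed, Draq5-stained, imaged at 488/635 nm; nuclear/cytoplasmic fluorescence ratio scored versus DMSO baseline, gain-of-signal.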

Test [7] in a line: CEETOX_H295R_11DCORT: CeeTox H295R High-throughput Steroidogenesis Assay for 11-Deoxycortisol (11DCORT) (AID 2283432; active means hit-call score of the fitted dose curve at least 0.9, where 1 is the maximum; inactive means score below 0.9;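 on AC50: 11-deoxycortisol secreted into the medium measured by LC-MS/MS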). The note with it: actives raise or lower the signal. In a few lines:
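Steroidogenesis in human H295R cells: 48 h chemical exposure after forskolin priming, 11-deoxycortisol measured by LC-MS/MS.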

A short description of test [8]: CEETOX_H295R_OHPREG: CeeTox H295R High-throughput Steroidogenesis Assay for OH-Pregnenolone (OHPREG) (AID 2283434; active means hit-call score of the fitted dose curve at least 0.9, where 1 is the maximum; inactive means score below 0.9). The note with it: actives raise or lower the signal. The method, boiled down:
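Secreted 17alpha-hydroxypregnenolone measured by HPLC-MS/MS after liquid-liquid extraction. Human adrenal H295R cells received 48 h forskolin (10 uM) stimulation before 48 h chemical exposure at 0.1% final DMSO; MTT viability in same wells; bidirectional fit against DMSO.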

Test [9] is described as follows: CEETOX_H295R_OHPROG: CeeTox H295R High-throughput Steroidogenesis Assay for OH-Progesterone (OHPROG) (AID 2283435; active means hit-call score of the fitted dose curve at least 0.9, where 1 is the maximum; inactive means score below 0.9;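 on AC50: 17alpha-hydroxyprogesterone secreted into medium measured by HPLC-MS/MS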). The note with it: actives raise or lower the signal. In a few lines:
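Human adrenocortical H295R cells, passage 10 or lower, were treated with chemical for 48 h after forskolin priming, and hormone output in the medium was quantified by LC-MS/MS.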

Test [10] can be described thus: CEETOX_H295R_CORTIC: CeeTox H295R High-throughput Steroidogenesis Assay for Corticosterone (CORTIC) (AID 2283437; active means hit-call score of the fitted dose curve at least 0.9, where 1 is the maximum; inactive means score below 0.9). The note with it: actives raise or lower the signal. The method, boiled down: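 Medium corticosterone was quantified by tandem mass spectrometry following 48 hours of chemical exposure (0.1% DMSO) in human H295R cells previously stimulated 48 hours with 10 uM forskolin. Viability checked by MTT; chemicals diluted and retested when viability fell below 70%.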

The nature of test [11]: CEETOX_H295R_ESTRADIOL: CeeTox H295R High-throughput Steroidogenesis Assay for Estradiol (AID 2283440; active means hit-call score of the fitted dose curve at least 0.9, where 1 is the maximum; inactive means score below 0.9;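 further: estradiol secreted into medium quantified by LC-MS/MS after dansyl derivatisation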). The note with it: actives raise or lower the signal. The method, boiled down: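 H295R adrenocortical cells were prestimulated with 10 uM forskolin for 48 h, then exposed to test chemical in 0.1% DMSO for 48 h. Medium estradiol was extracted with MTBE, dansyl-derivatized and quantified by HPLC-MS/MS; bidirectional fit versus DMSO.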

Test [12] is described as follows: CEETOX_H295R_ESTRONE: CeeTox H295R High-throughput Steroidogenesis Assay for Estrone (AID 2283441; active means hit-call score of the fitted dose curve at least 0.9, where 1 is the maximum; inactive means score below 0.9;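 further: estrone secreted into medium measured by LC-MS/MS after dansyl derivatization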). The note with it: actives raise or lower the signal. In a few lines:
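Forskolin-stimulated H295R cells are treated 48 h with chemical, and estrone in the medium is measured by LC-MS/MS. Activity is fitted in both directions relative to DMSO controls, with chemicals diluted until MTT viability reaches at least 70%.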

Test [13] can be described thus: CEETOX_H295R_PROG: CeeTox H295R High-throughput Steroidogenesis Assay for Progesterone (PROG) (AID 2283442; active means hit-call score of the fitted dose curve at least 0.9, where 1 is the maximum; inactive means score below 0.9;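 on AC50: human H295R adrenal cells primed with 10 µM forskolin before dosing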). The note with it: actives raise or lower the signal. In a few lines: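 H295R human adrenal cells were prestimulated with 10 uM forskolin for 48 h, then exposed to test chemical (0.1% DMSO final) for 48 h. Medium progesterone was MTBE-extracted and quantified by HPLC-MS/MS, with bidirectional fitting against DMSO.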

In test [14] the target is Retinoic acid receptor RXR-alpha (Homo sapiens) (UniProt P19793). In words: OT_NURR1_NURR1RXRa_1440: Odyssey Thera (OT) 24-hour HEK293T Protein Complementation Assay for Nurr1/retinoid X receptor (RXR) (AID 2283386). The method, boiled down: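 Cell-based binding reporter: HEK293T cells, 24 h exposure, fluorescence-detected fragment complementation, DMSO as baseline.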

The target in test [15] is Bile acid receptor (Homo sapiens) (UniProt Q96RI1). In words: OT_FXR_FXRSRC1_0480: Odyssey Thera (OT) 8-hour HEK293T Protein-Complementation Assay for Farnesoid X receptor/SRC-1 Co-activator (AID 2283383). The method, boiled down:
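Readings were taken 8 h after dosing HEK293T cells in a split-reporter complementation format pairing FXR with SRC-1. Increased fluorescence relative to DMSO-treated wells defined activity.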

The target is the same in test [16]. In words: OT_FXR_FXRSRC1_1440: Odyssey Thera (OT) 24-hour HEK293T Protein-Complementation Assay for Farnesoid X receptor/SRC-1 Co-activator (AID 2283384). In a few lines:
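Single endpoint, analysed for increased fluorescence against DMSO controls. HEK293T cells carrying FXR and SRC-1 linked to complementary reporter halves were exposed to chemicals for 24 h before reading.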

Test [17] is described as follows: CEETOX_H295R_ANDR: CeeTox H295R High-throughput Steroidogenesis Assay for Androstenedione (ANDR) (AID 2283436; active means hit-call score of the fitted dose curve at least 0.9, where 1 is the maximum; inactive means score below 0.9). The note with it: actives raise or lower the signal. In a few lines: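 Medium from 48 h chemical-treated H295R adrenal cells was extracted with MTBE and androstenedione measured by LC-MS/MS. Activity was fit in both directions relative to DMSO. Cytotoxic concentrations were re-tested after dilution until MTT viability reached ≥70%.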

Chain of Peroxisome proliferator-activated receptor gamma (Homo sapiens) (P37231 whole entry, looked up): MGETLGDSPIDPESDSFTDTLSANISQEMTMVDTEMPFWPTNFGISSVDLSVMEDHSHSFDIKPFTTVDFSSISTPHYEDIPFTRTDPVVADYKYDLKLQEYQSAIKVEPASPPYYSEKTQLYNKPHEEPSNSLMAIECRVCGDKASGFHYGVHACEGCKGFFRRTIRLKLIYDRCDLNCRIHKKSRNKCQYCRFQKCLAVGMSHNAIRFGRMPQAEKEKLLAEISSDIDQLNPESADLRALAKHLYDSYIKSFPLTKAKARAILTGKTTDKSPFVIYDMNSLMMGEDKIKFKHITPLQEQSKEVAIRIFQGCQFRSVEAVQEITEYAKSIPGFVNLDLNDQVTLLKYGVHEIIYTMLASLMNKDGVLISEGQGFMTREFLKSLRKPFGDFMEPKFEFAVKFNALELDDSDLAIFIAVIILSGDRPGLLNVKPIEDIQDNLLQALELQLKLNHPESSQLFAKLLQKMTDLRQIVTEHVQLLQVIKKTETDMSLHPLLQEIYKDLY
Chain of Bile acid receptor (Homo sapiens) (Q96RI1 whole entry, looked up): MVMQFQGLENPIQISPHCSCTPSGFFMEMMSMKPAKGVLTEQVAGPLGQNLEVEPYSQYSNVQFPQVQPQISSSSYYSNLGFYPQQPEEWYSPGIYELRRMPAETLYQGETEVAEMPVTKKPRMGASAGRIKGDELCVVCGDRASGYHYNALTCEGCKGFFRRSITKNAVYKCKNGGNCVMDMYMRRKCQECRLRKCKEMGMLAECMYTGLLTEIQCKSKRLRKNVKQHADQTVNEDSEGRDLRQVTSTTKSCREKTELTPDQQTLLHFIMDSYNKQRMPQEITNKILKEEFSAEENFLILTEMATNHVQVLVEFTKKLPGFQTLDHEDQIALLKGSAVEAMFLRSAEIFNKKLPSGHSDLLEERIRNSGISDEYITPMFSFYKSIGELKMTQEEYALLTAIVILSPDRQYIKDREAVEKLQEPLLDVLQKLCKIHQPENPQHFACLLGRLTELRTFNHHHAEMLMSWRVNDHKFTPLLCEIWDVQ

In the case of `CN(C)c1ccc2nc3ccc(=[N+](C)C)cc-3sc2c1`, the concentration at half-maximal activity (AC50) in test [1] is 14.7 µM (active); in test [2] it was 40.6 µM (active); in [3] it was 28.2 µM (active); in test [4], 26.3 µM (active); in test [5], 31.1 µM (active); in [13], 0.617 µM (active). For the same compound, the outcome in test [6], in [7], in test [8], in [9], in test [10] and in test [11] was inactive. Besides, the compound was classed as inactive in test [12].
For `CCCCNS(=O)(=O)c1ccc(C)cc1`, the outcome in test [2], in test [3], in test [14], in test [5] and in [6] was inactive.
With `CC1=CC=C(C(C)C)CC1`, the values for the half-maximal activity concentration (AC50) in test [2] and in test [3] were 23.6 µM (active) and 23.8 µM (active), respectively. Moreover, the call in test [4] was inactive.
As for `O=C(Oc1ccccc1)c1ccccc1O`, the outcome in test [2], in test [3], in test [4], in test [5] and in test [6] was inactive.
Turning to `CCCC=C(C=O)CC`, the outcome in test [1], in test [2], in test [3] and in [14] was inactive.
Take `CC(=O)OC(C)c1ccccc1` (centres undefined): the call in test [1], in test [2], in [3], in test [14], in [5] and in [6] was inactive.
With `CCCCCC[C@@H](O)C/C=C\CCCCCCCC(=O)OCC(O)CO` (some centres undefined), the outcome in test [2], in test [3], in test [4], in test [14], in test [5] and in test [6] was inactive.
For `CC1=CCC2CC1C2(C)C` (centres undefined), the compound was classed as inactive in test [1], in test [2], in [3], in test [5] and in test [6].
Consider `C=C[C@@]1(C)CC(=O)[C@]2(O)[C@@]3(C)[C@@H](O)CCC(C)(C)[C@@H]3[C@H](O)[C@H](OC(C)=O)[C@@]2(C)O1`, for which the AC50 in test [1] was 27.4 µM (active); in test [2] it was 89.1 µM (active); in [4] it was 0.183 µM (active); in test [7], 0.51 µM (active); in [8], 0.817 µM (active); in test [9], 0.799 µM (active). Moreover, the AC50 was 0.609 µM (active) in test [10], 0.774 µM (active) in test [11] and 0.719 µM (active) in test [12]. The call in test [3], in test [5], in test [6] and in test [13] was inactive.
With `CC12CCC(CC1)C(C)(C)O2`, the result in test [2], in test [3], in test [15], in test [16], in [5] and in test [6] was inactive.
On to `CC(C)(C)N`, for which the compound was called inactive in test [2], in test [3], in test [5] and in [6].
In the case of `C/C=C/C=C/CCCCCCCO`, the result in test [2], in test [3], in test [15], in [4], in [5] and in test [6] was inactive.
Consider `CCC1COC(=O)O1` (centres undefined), for which the compound was called inactive in test [2], in [3], in test [15], in test [16], in test [4] and in test [14]. In addition, the compound was called inactive in test [5] and in test [6].
Turning to `O=C(O)CC(C(=O)O)S(=O)(=O)O` (centres undefined), the call in test [2], in test [3], in test [4], in test [5] and in test [6] was inactive.
On to `CC(=O)c1ccccc1O`, for which the result in test [2], in test [3] and in [6] was inactive.
For the compound `O=C(O)/C=C/c1ccccc1`, the AC50 in test [2] is 23.4 µM (active). Besides, the outcome in [3], in test [5] and in test [6] was inactive.
As for `C[Si]1(C)O[Si](C)(C)O[Si](C)(C)O[Si](C)(C)O[Si](C)(C)O1`, the outcome in test [2], in [3], in test [5] and in test [6] was inactive.
Regarding `C=CC(=O)OCCCCCCOC(=O)C=C`, the compound was called inactive in [7], in [8], in test [9], in test [17], in test [10] and in test [11]. Also, the outcome in test [12] and in test [13] was inactive.
Consider `O=C(OCCc1ccccc1)c1ccccc1`, for which the compound was called inactive in test [2], in [3], in test [5] and in test [6].
For `CCc1occc(=O)c1O`, the compound was called inactive in test [2], in test [3], in test [15], in [16], in [4] and in test [14]. The outcome in test [5] and in test [6] was inactive.
As to `Oc1ccccc1Cc1ccccc1O`, the concentration at half-maximal activity (AC50) in test [1] was 11.8 µM (active). For the same compound, the compound was classed as inactive in test [2], in test [3], in test [5] and in test [6].
For the compound `C=C(C)C1CC=C(C)CC1` (centres undefined), the result in [2], in [3], in test [4] and in test [14] was inactive.
As for `CCCCCCOc1ccc(N)cc1`, the outcome in test [2], in test [3], in [15], in [4], in [5] and in test [6] was inactive. Moreover, the AC50 in [16] was 14.3 µM (active).
Turning to `COC(=O)c1ccccc1C`, the compound was classed as inactive in [1], in [2], in test [3], in test [14], in test [5] and in test [6].
For the compound `CC(=O)/C=C/C1C(C)=CCCC1(C)C` (centres undefined), the call in test [2], in [3], in [15], in test [4], in test [5] and in test [6] was inactive.
Regarding `CCCCCCC=O`, the call in test [2], in test [3], in test [5] and in [6] was inactive.
Consider `C1CNCCN1`, for which the result in test [1], in test [2], in [3], in test [5] and in [6] was inactive.
In the case of `CCCCCCO`, the compound was called inactive in test [2], in test [3], in test [4], in test [14], in [5] and in test [6].
For `CC(C)COC(=O)CC(C(=O)OCC(C)C)S(=O)(=O)O` (centres undefined), the compound was called inactive in test [1], in test [2], in test [3], in test [14], in test [5] and in test [6].
